# Measurements reported in PubChem BioAssay (EPA / NIEHS).
# Calls of active or inactive are those of the source. The calls were made as follows: active = hit-call score of the fitted dose curve at least 0.9, where 1 is the maximum; inactive = score below 0.9.
# Assays:
# [1] = ATG_M_61_CIS: Attagene CIS-FACTORIAL HepG2 Assay for M61 Transcription Factor (Internal Marker) (AID 2282937); details: HepG2 Attagene CIS-FACTORIAL M61 internal marker reporter; actives raise or lower the signal
# Procedure, shortened: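 HepG2 cells transiently transfected with multiplexed cis-promoter reporter units reporting endogenous transcription factor activity, measured 24 h after dosing. Reporter mRNA quantified by RT-PCR and capillary electrophoresis; bidirectional fit against DMSO baseline.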
# [2] = ATG_EGR_CIS: Attagene CIS-FACTORIAL HepG2 Assay for human Early Growth Response 1 (EGR1) (AID 2282938); details: HepG2 Attagene CIS-FACTORIAL EGR reporter mRNA; actives raise or lower the signal
# Procedure, shortened: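 HepG2 cells transiently transfected with cis-element-driven multiplexed reporter units, dosed for 24 h. EGR1-element reporter mRNA quantified by RT-PCR, 6-FAM labelling, HpaI digestion and capillary electrophoresis; bidirectional fit versus DMSO.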
# [3] = ATG_M_19_CIS: Attagene CIS-FACTORIAL HepG2 Assay for M19 Transcription Factor (Internal Marker) (AID 2282939); details: HepG2 Attagene CIS-FACTORIAL M19 internal marker reporter; actives raise or lower the signal
# Procedure, shortened: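 Transfect HepG2 with MRTU reporter library → dose chemical, 24 h → isolate total RNA, reverse-transcribe with oligo(dT) → PCR, 6-FAM label, HpaI cut (2 h, 37 C) → capillary electrophoresis. Bidirectional fit vs DMSO.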
# [4] = ATG_ERE_CIS: Attagene CIS-FACTORIAL HepG2 Assay for Estrogen Response Element (ERE) (AID 2282940); details: HepG2 ERE cis-reporter, Attagene RNA transcript; actives raise or lower the signal
# Procedure, shortened: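 Transient MRTU transfection of human HepG2; cis-element promoters; 24 h dosing; total RNA → RT (oligo dT) → PCR → 6-FAM primer extension → HpaI digest → CE fluorescence. Bidirectional fit, DMSO baseline.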
# [5] = ATG_Ets_CIS: Attagene CIS-FACTORIAL HepG2 Assay for human Erythroblast Transformation Specific (ETS) (AID 2282941); details: HepG2 ETS cis-reporter transcription, actives raise or lower the signal
# Procedure, shortened: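 HepG2 cells transiently transfected with cis-promoter reporter transcription units were dosed for 24 h; reporter mRNA was measured by RT-PCR, 6-FAM primer extension, HpaI digestion and capillary electrophoresis, with bidirectional fitting against DMSO baseline.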
# [6] = biological target: Hepatocyte nuclear factor 3-beta (Homo sapiens) (UniProt Q9Y261); experiment: ATG_FoxA2_CIS: Attagene CIS-FACTORIAL HepG2 Assay for human Forkhead box A2 (FOXA2) (AID 2282942); details: HepG2 cis-reporter transcription factor activity, 24 h; actives raise or lower the signal
# Chain of Hepatocyte nuclear factor 3-beta (Homo sapiens) (Q9Y261 whole entry, looked up): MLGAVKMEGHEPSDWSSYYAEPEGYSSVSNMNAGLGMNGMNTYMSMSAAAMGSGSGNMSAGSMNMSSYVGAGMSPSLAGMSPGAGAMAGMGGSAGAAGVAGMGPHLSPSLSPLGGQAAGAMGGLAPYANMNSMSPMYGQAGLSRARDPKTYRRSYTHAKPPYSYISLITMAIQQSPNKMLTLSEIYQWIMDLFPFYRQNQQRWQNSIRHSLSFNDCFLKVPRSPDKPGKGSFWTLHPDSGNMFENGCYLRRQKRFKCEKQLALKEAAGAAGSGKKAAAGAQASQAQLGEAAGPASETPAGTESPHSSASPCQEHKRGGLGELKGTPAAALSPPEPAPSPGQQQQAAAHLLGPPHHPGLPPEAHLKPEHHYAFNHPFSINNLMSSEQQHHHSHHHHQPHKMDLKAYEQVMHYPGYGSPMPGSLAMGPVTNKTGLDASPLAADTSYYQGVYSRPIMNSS
# Procedure, shortened: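 HepG2 transiently transfected with a multiplexed cis-promoter reporter library read endogenous FOXA2 activity. After 24 h compound exposure, reporter mRNA was quantified by RT-PCR, HpaI digestion and capillary electrophoresis. Bidirectional fit against DMSO.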
# [7] = ATG_FoxO_CIS: Attagene CIS-FACTORIAL HepG2 Assay for human Forkhead box O (FoxO) (AID 2282943); details: HepG2 Attagene cis-reporter, FoxO element, mRNA; actives raise or lower the signal
# Procedure, shortened: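 Human hepatoma HepG2 cells carry transiently introduced reporter transcription units controlled by cis promoter elements. Chemical treatment lasted 24 h, and mRNA signal was compared with DMSO.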
# [8] = ATG_GLI_CIS: Attagene CIS-FACTORIAL HepG2 Assay for human Zinc Finger Protein GLI1 (AID 2282945); details: HepG2, Attagene cis-factorial reporter mRNA, GLI element; actives raise or lower the signal
# Procedure, shortened: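 Bidirectional curve fits relative to DMSO, using reporter mRNA levels from RT-PCR plus capillary electrophoresis. Cells were HepG2 transiently carrying cis-regulated reporter constructs, harvested 24 h after dosing.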
# [9] = ATG_GATA_CIS: Attagene CIS-FACTORIAL HepG2 Assay for human GATA Binding Protein (AID 2282944); details: HepG2 GATA cis-element reporter, Attagene multiplex mRNA; actives raise or lower the signal
# Procedure, shortened: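 Transient MRTU transfection, HepG2, 24 h compound exposure. Total RNA → oligo(dT) RT → PCR → 6-FAM primer extension → HpaI cut → CE. Bidirectional fit vs DMSO.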
Compound,outcome [1],outcome [2],outcome [3],outcome [4],outcome [5],outcome [6],outcome [7],outcome [8],outcome [9],AC50 [1],AC50 [2],AC50 [4],AC50 [6]
O=c1[nH]c(=O)c2[nH]c(=O)[nH]c2[nH]1,inactive,inactive,inactive,inactive,inactive,inactive,inactive,inactive,,,,,
COCC(C)N (stereo not drawn),inactive,inactive,inactive,,inactive,inactive,inactive,inactive,inactive,,,,
CC(C)CC(O)Cc1ccccc1 (stereo not drawn),inactive,inactive,inactive,inactive,inactive,inactive,inactive,inactive,inactive,,,,
CC1OC1C1CCC2(C)OC2C1 (stereo not drawn),inactive,inactive,inactive,inactive,inactive,inactive,inactive,,inactive,,,,
O=C(c1ccccc1)C1CCC1,inactive,inactive,inactive,inactive,inactive,inactive,inactive,inactive,inactive,,,,
CC(C)(C)C(=O)C=Cc1ccc(Cl)cc1,,,inactive,,inactive,,inactive,,inactive,148 µM (active),30.2 µM (active),155 µM (active),178 µM (active)
COC(=O)C1=C(C)NC(C)=C(C(=O)OCC(C)C)C1c1ccccc1[N+](=O)[O-] (stereo not drawn),inactive,inactive,inactive,inactive,inactive,inactive,inactive,inactive,inactive,,,,
CCCCC(CC)COC(=O)c1ccccc1 (stereo not drawn),inactive,inactive,inactive,,inactive,inactive,inactive,inactive,,,,37.3 µM (active),
C=C(C)[C@H]1CC=C(C)CC1,inactive,inactive,inactive,inactive,inactive,inactive,inactive,inactive,inactive,,,,
CCCCCc1ccc(Cl)cc1,inactive,inactive,inactive,inactive,inactive,inactive,inactive,inactive,inactive,,,,
CC(C)(Oc1ccc(C2CC2(Cl)Cl)cc1)C(=O)O (stereo not drawn),inactive,inactive,inactive,inactive,inactive,inactive,inactive,inactive,inactive,,,,
CC(C)c1ccc(C=O)cc1,inactive,,inactive,inactive,inactive,inactive,inactive,,inactive,,,,
COC(=O)c1ccc2cc(C(=O)OC)ccc2c1,inactive,inactive,inactive,inactive,inactive,inactive,inactive,inactive,,,,,
OCCCS,inactive,inactive,inactive,inactive,inactive,inactive,inactive,inactive,inactive,,,,
